Unmarked numbers belong to inactive results. Active and inactive are the calls of the source.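 The calls were made as follows: active = viability at or under a set limit in both replicates, limit being median viability minus 3 SD (cut at about 48% in these data, passing the limit was not always enough); inconclusive = at or under the limit in just one replicate; inactive = at or above the limit in both replicates.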
assay: H69AR cell proliferation blockers – human, duplicate replicates, primary screen (AID 580); conditions: H69AR lung tumor cells viability, ATP luminescence, 72 h; at 10 µM; stronger effect = lower value;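 also: 100% = mean luminescence of untreated wells and 0% = no signal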

Row | Compound | viability
1 | CCOC(=O)C1CCN(c2c(NC3CCCCCCC3)c(=O)c2=O)CC1 | 79.7%
2 | Cc1c(/C(O)=C2/C(=O)C(=O)N(CCN3CCOCC3)C2c2cccs2)cnn1-c1ccccc1 (stereo not given) | 96.2%
3 | c1ccc(CSCc2cn3ccsc3n2)cc1 | 99.1%
4 | O=c1c2ccccc2nc(SCc2cn3ccsc3n2)n1-c1ccc(F)cc1 | 102%
5 | Cc1cnc(C(=O)Nc2ccc(N3CCN(C(=O)OC(C)(C)C)CC3)cc2)cn1 | 115%
6 | COc1ccccc1N(C)S(=O)(=O)c1ccc(C(=O)NC2=NCCS2)cc1 | 96.2%
7 | C/C(N)=C(/C#N)C(=O)COC(=O)c1cc(S(=O)(=O)N2CCCCC2)ccc1C | 95.8%
8 | O=C(NCc1ccc2c(c1)OCO2)c1ccc(NS(=O)(=O)c2ccc3c(c2)OCCO3)cc1 | 106%
9 | Cc1nnc(SCC(=O)NC(C)(C)C)n1CCc1ccccc1 | 95.6%
10 | CC(C)OC(=O)CSc1nnnn1-c1ccc2c(c1)OCCO2 | 88.6%
11 | Cc1sc2nc(SCC(=O)NCc3ccco3)n(CCc3ccccc3)c(=O)c2c1C | 40% (active)
12 | CC(=O)Nc1ccn(-c2ccccc2)n1 | 93.6%
13 | O=P(O)(O)C(O)C(F)(F)C(F)(F)C(F)(F)C(F)F (stereo not given) | 92.5%
14 | COCCn1c(CN2CCN(c3ccccc3F)CC2)nc2c1c(=O)n(C)c(=O)n2C | 95.8%
15 | O=C(CN1CCN(C2CCCCC2)CC1)Nc1ccccc1-c1ccccc1 | 84.7%
16 | COc1ccc(NC(=O)C23CCC(C)(C(=O)C2)C3(C)C)cc1 (stereo not given) | 102%
17 | CC(C)(C)c1nc(CN2CCOCC2)ccc1O | 101%
18 | CC(NC(=O)c1ccc2c(c1)OCO2)C(c1cccs1)N1CCOCC1 (stereo not given) | 105%
19 | Cc1ccccc1NS(=O)(=O)c1cc(C(=O)N2CCCC2)ccc1C | 84.2%
20 | O=C(C1CCCO1)N1CCc2ccccc21 (stereo not given) | 92.4%

Row | Compound | viability
21 | CCc1ccc(NS(=O)(=O)c2ccc3[nH]cc(C(=O)N4CCCCC4)c(=O)c3c2)cc1 | 89.6%
22 | O=C1COc2ccc(C(=O)COC(=O)CCc3ccc(S(=O)(=O)N4CCOCC4)cc3)cc2N1 | 79%
23 | CC(C)CCNC(=O)C(c1ccco1)N(CC1CCCO1)C(=O)Cn1nnc2ccccc21 (stereo not given) | 94.4%
24 | CCOc1ccc(CCNC(=O)CCc2nc(-c3ccc(OC)cc3)no2)cc1OCC | 94.3%
25 | COc1cccc(-n2c(C)nc3c(cnn3-c3ccc(Cl)cc3)c2=O)c1 | 76.3%
26 | CCOC(=O)c1sc2nc(SCC#N)n(CCCN3CCCC3=O)c(=O)c2c1C | 75.8%
27 | COc1ccc(-c2nc(SC)n(S(=O)(=O)c3ccccc3)n2)cc1 | 98.1%
28 | CC(=O)NCc1cccc(CNC(C)=O)n1 | 98%
29 | Cc1ccc(-c2nc(N)n(C(=O)c3cccnc3)n2)cc1 | 105%
30 | CCOCCCNC(=O)c1cc2sc(Cl)cc2n1CC | 28.5% (active)
31 | O=C(COc1ccc(S(=O)(=O)N2CCCC2)cc1Cl)NC1CC1 | 101%
32 | O=C(CSc1nc2ccccc2nc1SCC(=O)N1CCOCC1)N1CCOCC1 | 95.7%
33 | CCOc1ccc(/C=N/n2cnnc2)cc1 | 96.7%
34 | COc1cccc2cc(C(=O)N3CCc4ccccc43)c(=O)oc12 | 94.2%
35 | Cc1n[nH]c(C)c1S(=O)(=O)Nc1ccc2c(c1)OCCO2 | 104%
36 | O=C(Cn1c(C(=O)NCC2CCCO2)cc2sccc21)c1ccccc1 (stereo not given) | 90.3%
37 | Nn1cc(-c2ccccc2)nc1SCC(=O)N1CCN(S(=O)(=O)c2ccccc2)CC1 | 101%
38 | COc1cc(C(N)=O)ccc1OCc1ccccc1 | 98.7%
39 | CCCCn1c(CN(C)Cc2ccccc2)nc2c1c(=O)n(C)c(=O)n2C | 71.6%
40 | CCOc1ccc(-c2nc(S(=O)(=O)c3ccccc3)c(NCc3cccnc3)o2)cc1 | 97.6%
